Experimental data published in PubChem BioAssay (EPA / NIEHS).
Results filed as inconclusive are left out. Active and inactive are the calls of the source. How the source made its calls, unless noted: active means hit-call score of the fitted dose curve at least 0.9, where 1 is the maximum; inconclusive means response in the unintended direction; inactive means score below 0.9.

What was measured:
[1] = CCTE_Padilla_ZF_144hpf_TERATOSCORE: (Legacy) CCTE's 144 Hour Post-fertilization zebrafish Assay Teratoscore, Padilla Lab (AID 2283679; active means hit-call score of the fitted dose curve at least 0.9, where 1 is the maximum; inactive means score below 0.9;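 on AC50: zebrafish embryos with chorions exposed by immersion from 6-8 hpf to 5 dpf with daily renewal; teratogenicity score from eye scoring of death hatching and malformations at 144 hpf; higher score means more developmental defects relative to DMSO baseline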)
Method in brief: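 Larvae scored by eye at 144 hpf for death, hatching and malformations after a day in clean Hanks'. Before that, daily-renewed exposure at 80 uM (0.4% DMSO, 26C) from roughly 6-8 hpf through 5 dpf, 4 embryos per chemical.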

[2] = read-out: Cytochrome P450 3A4 (Homo sapiens) (UniProt P08684); assay: CLD_CYP3A4_6hr: CellzDirect (CLD) Gene Expression Assay for xenobiotic metabolism (CYP3A4) at 6 hours (AID 2283680)
Method in brief: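 Primary human hepatocytes (two donor preparations) dosed; CYP3A4 mRNA harvested at 6 h and quantified by qNPA chemiluminescence. Gain of signal fitted against 0.2% DMSO vehicle; cytotoxicity flagged by phase-contrast morphology.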

[3] = read-out: xenobiotic metabolism (CYP1A2), CYP1A2 (gene 1544); assay: CLD_CYP1A2_24hr: CellzDirect (CLD) Gene Expression Assay for xenobiotic metabolism (CYP1A2) at 24 hours (AID 2283683)
Method in brief: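 Primary human hepatocytes from two donor preparations dosed daily with multiple concentrations of chemical, 0.2% DMSO vehicle. CYP1A2 mRNA at 24 h quantified by qNPA chemiluminescence; gain of signal analyzed relative to DMSO. Cytotoxicity flagged by phase-contrast morphology.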

[4] = read-out: ABC Transporter (ABCB1), ABCB1 (gene 5243); assay: CLD_ABCB1_24hr: CellzDirect (CLD) Gene Expression Assay for ABC Transporter (ABCB1) at 24 hours (AID 2283684);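 on AC50: potency for increase in ABCB1 mRNA relative to DMSO vehicle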
Method in brief: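 Primary human hepatocytes, two donor preparations, dosed daily with fresh solutions; vehicle 0.2% DMSO; harvested at 24 h. ABCB1 mRNA measured by quantitative nuclease protection assay (chemiluminescence); morphology-based cytotoxicity annotated.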

[5] = read-out: Cytochrome P450 3A4 (Homo sapiens) (UniProt P08684); assay: CLD_CYP3A4_24hr: CellzDirect (CLD) Gene Expression Assay for xenobiotic metabolism (CYP3A4) at 24 hours (AID 2283689)
Method in brief: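 Primary human hepatocytes from two donors dosed daily with fresh compound for two days, 0.2% DMSO vehicle. CYP3A4 mRNA at 24 hr by qNPA chemiluminescence; gain-of-signal fit versus DMSO, cytotoxicity flagged by morphology.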

[6] = read-out: sulfotransferase (SULT2A), SULT2A1 (gene 6822); assay: CLD_SULT2A_24hr: CellzDirect (CLD) Gene Expression Assay for sulfotransferase (SULT2A) at 24 hours (AID 2283694);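 on AC50: potency for increased SULT2A1 mRNA level as induction over DMSO baseline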
Method in brief: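 Primary human hepatocytes from two donor preparations were dosed daily with fresh solutions, vehicle 0.2% DMSO. At 24 h, lysates went to quantitative nuclease protection (qNPA) with S1 digestion and chemiluminescent readout. Cytotoxicity was annotated from phase-contrast morphology.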

[7] = read-out: Broad substrate specificity ATP-binding cassette transporter ABCG2 (Homo sapiens) (UniProt Q9UNQ0); assay: CLD_ABCG2_24hr: CellzDirect (CLD) Gene Expression Assay for ABC Transporter (ABCG2) at 24 hours (AID 2283685)
Method in brief: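 Primary human hepatocytes were dosed daily with ToxCast chemicals at multiple concentrations (vehicle 0.2% DMSO). ABCG2 mRNA was measured at 24 h by qNPA chemiluminescence; induction was scored as gain of signal versus DMSO.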

[8] = read-out: Cytochrome P450 2C9 (Homo sapiens) (UniProt P11712); assay: CLD_CYP2C9_24hr: CellzDirect (CLD) Gene Expression Assay for xenobiotic metabolism (CYP2C9) at 24 hours (AID 2283688)
Method in brief: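 Primary human hepatocytes from two donor preparations, dosed daily for two days at multiple concentrations; vehicle 0.2% DMSO. CYP2C9 mRNA induction at 24 h measured by qNPA chemiluminescence relative to DMSO; cytotoxicity annotated from morphology.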

[9] = read-out: alkyl and aryl transferase (GSTA2), GSTA2 (gene 2939); assay: CLD_GSTA2_24hr: CellzDirect (CLD) Gene Expression Assay for alkyl and aryl transferase (GSTA2) at 24 hours (AID 2283693)
Method in brief: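 Primary human hepatocytes (two donor preparations) dosed daily for two days with chemicals at multiple concentrations (vehicle 0.2% DMSO); GSTA2 mRNA at 24 h measured by qNPA chemiluminescence, gain-of-signal versus DMSO.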

[10] = read-out: Glyceraldehyde-3-phosphate dehydrogenase (Homo sapiens) (UniProt P04406); assay: CLD_GAPDH_6hr: CellzDirect (CLD) Gene Expression Assay for Baseline Control (Glyceraldehyde 3-phosphate dehydrogenase) at 6 hours (AID 2283681);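 further: active means increased signal relative to DMSO vehicle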
Method in brief: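 Primary human hepatocytes from two donor preparations, dosed at multiple concentrations with 0.2% DMSO vehicle; GAPDH mRNA measured 6 h after dosing by chemiluminescent quantitative nuclease protection assay (qNPA) on denatured lysates. Serves as background control; cytotoxicity annotated by morphology.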

[11] = read-out: Glyceraldehyde-3-phosphate dehydrogenase (Homo sapiens) (UniProt P04406); assay: CLD_GAPDH_24hr: CellzDirect (CLD) Gene Expression Assay for Baseline Control (Glyceraldehyde 3-phosphate dehydrogenase) at 24 hours (AID 2283692)
Method in brief: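 Primary human hepatocytes (two donor preparations) dosed daily for two days, 0.2% DMSO vehicle; GAPDH mRNA measured at 24 h by qNPA chemiluminescence as a background control, gain-of-signal fitted against DMSO.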

[12] = read-out: Cytochrome P450 3A4 (Homo sapiens) (UniProt P08684); assay: CLD_CYP3A4_48hr: CellzDirect (CLD) Gene Expression Assay for xenobiotic metabolism (CYP3A4) at 48 hours (AID 2283698)
Method in brief: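 Primary human hepatocytes from two donor preparations dosed daily for two days with multiple chemical concentrations, 0.2% DMSO vehicle. CYP3A4 mRNA at 48 h by quantitative nuclease protection assay, chemiluminescence, positive fit versus DMSO; cytotoxicity flagged morphologically.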

[13] = read-out: Cytochrome P450 2B6 (Homo sapiens) (UniProt P20813); assay: CLD_CYP2B6_24hr: CellzDirect (CLD) Gene Expression Assay for xenobiotic metabolism (CYP2B6) at 24 hours (AID 2283686)
Method in brief: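 Primary human hepatocytes dosed daily for two days with fresh solutions, harvested at 24 hours; mRNA induction quantified by qNPA chemiluminescence, gain of signal vs 0.2% DMSO vehicle. Cytotoxicity annotated from phase-contrast morphology.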

[14] = read-out: organic anion transporter (SLCO1B1), SLCO1B1 (gene 10599); assay: CLD_SLCO1B1_24hr: CellzDirect (CLD) Gene Expression Assay for organic anion transporter (SLCO1B1) at 24 hours (AID 2283690)
Method in brief: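 Primary human hepatocytes (two donor preparations) dosed daily for two days with chemicals at multiple concentrations, 0.2% DMSO vehicle. SLCO1B1 mRNA at 24 h measured by qNPA chemiluminescence; induction fitted relative to DMSO.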

[15] = read-out: glucuronosyltransferase (UGT1A1), UGT1A1 (gene 54658); assay: CLD_UGT1A1_24hr: CellzDirect (CLD) Gene Expression Assay for glucuronosyltransferase (UGT1A1) at 24 hours (AID 2283696)
Method in brief: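 Primary human hepatocytes from two donor preparations were dosed (0.2% DMSO vehicle) and harvested at 24 h; UGT1A1 mRNA induction was quantified by chemiluminescent qNPA, fitted as gain relative to DMSO.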

[16] = read-out: HMG-CoA synthase (HMGCS2), HMGCS2 (gene 3158); assay: CLD_HMGCS2_6hr: CellzDirect (CLD) Gene Expression Assay for HMG-CoA synthase (HMGCS2) at 6 hours (AID 2283682);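 further: actives raise HMGCS2 transcript above the 0.2% DMSO vehicle baseline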
Method in brief: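 Primary human hepatocytes dosed daily with fresh chemical, 0.2% DMSO vehicle; HMGCS2 mRNA measured at 6 h by qNPA chemiluminescence. Gain of signal fitted against DMSO; cytotoxicity flagged from phase-contrast morphology.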

[17] = read-out: ABC Transporter (ABCB1), ABCB1 (gene 5243); assay: CLD_ABCB1_48hr: CellzDirect (CLD) Gene Expression Assay for ABC Transporter (ABCB1) at 48 hours (AID 2283695)
Method in brief: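 Primary human hepatocytes from two donor preparations dosed daily on two consecutive days with 0.2% DMSO vehicle. Harvest at 48 h. ABCB1 mRNA quantified by qNPA with chemiluminescence and fitted for gain of signal versus DMSO.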

Measured: AC50

Chain of Glyceraldehyde-3-phosphate dehydrogenase (Homo sapiens) (P04406 whole entry, looked up): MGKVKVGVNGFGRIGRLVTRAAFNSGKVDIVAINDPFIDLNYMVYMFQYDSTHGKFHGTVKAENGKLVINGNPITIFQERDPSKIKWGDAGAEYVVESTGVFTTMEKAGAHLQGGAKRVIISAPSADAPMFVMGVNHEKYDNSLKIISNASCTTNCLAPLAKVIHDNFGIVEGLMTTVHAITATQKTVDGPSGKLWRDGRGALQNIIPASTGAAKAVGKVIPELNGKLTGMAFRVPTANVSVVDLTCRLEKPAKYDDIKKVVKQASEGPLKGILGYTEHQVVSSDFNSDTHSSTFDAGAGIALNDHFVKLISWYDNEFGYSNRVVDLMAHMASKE
Chain of Broad substrate specificity ATP-binding cassette transporter ABCG2 (Homo sapiens) (Q9UNQ0 whole entry, looked up): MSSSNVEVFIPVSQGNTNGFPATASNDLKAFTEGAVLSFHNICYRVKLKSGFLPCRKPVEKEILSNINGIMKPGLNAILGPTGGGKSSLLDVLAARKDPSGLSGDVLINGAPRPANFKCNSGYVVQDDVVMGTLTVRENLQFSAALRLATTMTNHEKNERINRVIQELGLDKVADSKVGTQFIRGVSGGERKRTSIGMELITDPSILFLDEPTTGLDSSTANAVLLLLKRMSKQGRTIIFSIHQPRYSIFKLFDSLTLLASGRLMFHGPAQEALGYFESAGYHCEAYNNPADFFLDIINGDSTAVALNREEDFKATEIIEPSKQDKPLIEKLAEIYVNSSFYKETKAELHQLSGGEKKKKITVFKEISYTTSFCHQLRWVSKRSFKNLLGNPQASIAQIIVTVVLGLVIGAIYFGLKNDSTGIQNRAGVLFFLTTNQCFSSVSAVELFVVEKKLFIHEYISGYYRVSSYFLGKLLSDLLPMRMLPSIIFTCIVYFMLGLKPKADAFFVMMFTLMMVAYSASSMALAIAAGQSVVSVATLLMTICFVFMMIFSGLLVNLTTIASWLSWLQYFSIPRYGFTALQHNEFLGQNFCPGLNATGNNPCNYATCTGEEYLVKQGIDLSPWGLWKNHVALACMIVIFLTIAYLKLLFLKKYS
Chain of Cytochrome P450 3A4 (Homo sapiens) (P08684 whole entry, looked up): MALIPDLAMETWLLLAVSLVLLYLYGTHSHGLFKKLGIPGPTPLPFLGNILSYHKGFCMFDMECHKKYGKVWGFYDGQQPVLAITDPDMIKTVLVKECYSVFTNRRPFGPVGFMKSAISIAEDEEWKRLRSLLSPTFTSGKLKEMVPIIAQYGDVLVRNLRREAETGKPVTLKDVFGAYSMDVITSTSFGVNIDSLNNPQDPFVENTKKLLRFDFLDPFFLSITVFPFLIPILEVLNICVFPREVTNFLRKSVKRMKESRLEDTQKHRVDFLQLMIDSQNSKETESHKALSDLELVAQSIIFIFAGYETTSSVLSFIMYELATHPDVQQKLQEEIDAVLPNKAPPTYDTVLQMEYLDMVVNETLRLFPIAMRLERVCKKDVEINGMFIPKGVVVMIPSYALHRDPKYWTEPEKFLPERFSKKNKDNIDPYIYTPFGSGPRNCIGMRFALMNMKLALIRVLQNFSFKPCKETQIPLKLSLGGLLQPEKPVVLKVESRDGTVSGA

CCOP(=S)(OCC)Oc1ccc([N+](=O)[O-])cc1
active: [1] 6.3 µM | [2] 2.2 µM | [3] 4.89 µM | [5] 5.25 µM
inactive: [4] | [6]

C[N+]1(C)CCCCC1
inactive: [1] | [2] | [4] | [7] | [8] | [9]
active: [5] 1.89 µM

CCc1cccc(C)c1N(C(=O)CCl)C(C)COC (stereo not given)
inactive: [10] | [4] | [8] | [6]
active: [1] 50.9 µM | [2] 0.477 µM | [3] 3.97 µM | [5] 8.71 µM

CC(C)N(C(=O)SCC(Cl)=C(Cl)Cl)C(C)C
active: [1] 32.7 µM | [4] 35.3 µM | [5] 20 µM | [12] 3.07 µM
inactive: [2] | [3] | [7] | [11] | [9]

CCCSP(=O)(OCC)Oc1ccc(Br)cc1Cl (stereo not given)
active: [1] 8.79 µM | [2] 3.52 µM | [3] 4.13 µM | [13] 6.22 µM | [5] 20 µM | [15] 20 µM
inactive: [4] | [7] | [8] | [14]

CNC(=O)Oc1cccc2c1OC(C)(C)O2
inactive: [2] | [16] | [4] | [8] | [14] | [9]
active: [1] 50.1 µM | [3] 20 µM | [13] 20 µM | [5] 20 µM

CC[C@H](C)[C@H]1O[C@]2(C=C[C@@H]1C)C[C@@H]1C[C@@H](C/C=C(\C)[C@@H](O[C@H]3C[C@H](OC)[C@@H](O[C@H]4C[C@H](OC)[C@@H](NC)[C@H](C)O4)[C@H](C)O3)[C@@H](C)/C=C/C=C3\CO[C@@H]4[C@H](O)C(C)=C[C@@H](C(=O)O1)[C@]34O)O2
active: [1] 3.41 µM | [6] 0.336 µM
not listed: [9] | [10] | [12] | [13] | [14] | [16]
inactive: all other assays above

CC(COc1ccc(Oc2ccccc2)cc1)Oc1ccccn1 (stereo not given)
active: [1] 47.6 µM | [2] 20 µM | [5] 4.68 µM | [12] 3.97 µM
inactive: [3] | [4] | [7] | [8] | [14] | [6]

CN(C)[C@@H]1C(=O)C(C(N)=O)=C(O)[C@@]2(O)C(=O)C3=C(O)c4c(O)cccc4[C@@](C)(O)[C@H]3[C@H](O)[C@@H]12
inactive: [1] | [3] | [5] | [14] | [11] | [9] | [6]

CCc1cnc(C2=NC(C)(C(C)C)C(=O)N2)c(C(=O)O)c1 (stereo not given)
not listed: [6] | [7] | [8] | [13] | [16] | [17]
inactive: all other assays above

CCOP(=O)(OCC)Oc1cc(C)nc(C(C)C)n1
active: [1] 38.2 µM | [3] 30.7 µM
not listed: [4] | [12] | [13] | [16] | [17]
inactive: all other assays above

CCCSP(=O)(OCC)SCCC
active: [3] 4.21 µM
inactive: [1] | [2] | [10] | [4] | [7] | [5] | [9] | [6] | [15]

C#CC(C)(C)NC(=O)c1cc(Cl)cc(Cl)c1
active: [15] 1.69 µM
inactive: [1] | [3] | [4] | [7] | [13] | [8] | [5] | [6] | [12]

CCC(=NOC/C=C/Cl)C1=C(O)CC(C2CCOCC2)CC1=O (stereo not given)
inactive: [1] | [10] | [3] | [4] | [8] | [5] | [11]

CCOP(=S)(OCC)Oc1ccc2c(C)c(Cl)c(=O)oc2c1
active: [1] 27.3 µM | [3] 0.527 µM | [13] 1.28 µM
inactive: [2] | [4] | [8] | [14] | [9] | [6]

O=C(O)c1cc(Oc2ccc(C(F)(F)F)cc2Cl)ccc1[N+](=O)[O-]
inactive: [1] | [3] | [4] | [5] | [14] | [11] | [6]

CCNc1nc(Cl)nc(NC(C)(C)C#N)n1
active: [13] 3.69 µM | [5] 4.74 µM
inactive: [1] | [2] | [3] | [4] | [14] | [9] | [6]

CCOC(=O)COc1cc(-c2nn(C)c(OC(F)F)c2Cl)c(F)cc1Cl
inactive: [10] | [3] | [4] | [8] | [14] | [6] | [17]
active: [1] 0.201 µM | [2] 3.97 µM | [13] 20 µM | [5] 20 µM

CSc1nc(NC(C)C)nc(NC(C)C)n1
active: [1] 132 µM | [3] 2.63 µM | [13] 2.99 µM | [5] 3.97 µM
inactive: [2] | [10] | [4] | [8] | [9] | [6] | [17]
